# Screens as filed in PubChem BioAssay.
# Rows were chosen to be rich in hits. Some 19% of all compounds tested hit in one or more screens of this group.
# DT40 TDP1 no CPT: qHTS for Inhibitors of human tyrosyl-DNA phosphodiesterase 1 (TDP1): qHTS in cells in absence of CPT; 15% of 420,000 active; AID 686978, 2013; Potency, µM (series often up to 46.2 µM), usual class: inhibitors; DT40 Tdp1-/- hTDP1 cells, no CPT, ATP luminescence, 48 h; note: nearly all actives have a fitted effect of over 55% in size
#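 Growth kinetics read by CellTiter-Glo luminescence after ≥48 hr at 37 °C. Cells: DT40 Tdp1-/- stably carrying human TDP1, 400 per well, compound exposure in the absence of CPT (DMSO vehicle).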
# HT1080 IDH1KD tx: HT-1080 IDH1 knockdown cell toxicity (counter line) | HT-1080 IDH1 knockdown viability, ATP luminescence, 48 h | 2% of 360,000 active | AID 686971 | Potency, µM (series often up to 46.1 µM), actives largely listed as cytotoxic
#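 Cytotoxicity counter-line: IDH1KD HT-1080, 48 h, CellTiter-Glo. Curves classed by r2, magnitude and activity.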
# ELG1 repair inh: blocks ELG1-dependent DNA repair in HEK293T cells; HEK293T ELG1-luciferase reporter, luminescence, 16 h; DNA damage induced by 5-fluorouridine; Potency, µM (series often up to 46.1 µM), most hits filed as inhibitors; 2.3% of 330,000 active; note: nearly all actives have a fitted effect of over 55% in size
#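 Step one: seed 2,000 cells per well. Step two: pin-transfer compound or DMSO alongside 5-fluorouridine. Step three: incubate 16 hr, 37 °C, 5% CO2. Step four: add ONE-Glo, wait 30 min, read luminescence.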
# IL1B secr inh: inhibitors of inflammasome signaling (IL-1 beta secretion) | THP-1 LPS/ATP IL-1B secretion, AlphaLISA, 16 h; stronger effect = lower value | activity change, % at 57.5 µM | 4.7% of 360,000 active; in the data active = activity change below about -50%; inconclusive = mostly about -30% to -49%
#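 THP-1 cells pretreated 1 hr with compounds (up to 57.5 uM final), then stimulated with LPS (250 ng/mL final) plus ATP (1.25 mM final); secreted IL-1B measured by AlphaLISA after 16 hr, decreased signal indicating inhibition.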
# HT1080-NT tox: kills 2HG-producing HT-1080-NT fibrosarcoma cells; HT-1080-NT fibrosarcoma viability, CellTiter-Glo ATP luminescence, 48 h; Potency, µM (series often up to 46.1 µM), most hits filed as cytotoxic; 1.6% of 360,000 active; AID 686970;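 note: NT is the 2HG producing partner of a matched IDH1 knockdown line; nearly all actives have a fitted effect of over 55% in size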
#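 Toxicity toward the 2HG-producing NT line was scored as %Activity, normalised to DMSO and no-cell wells, from CellTiter-Glo luminescence after 48 hours' treatment.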
# TDP1 cell CPT: growth inhibition of DT40 Tdp1-/-;hTDP1 cells with camptothecin (screen for TDP1 inhibitors); chicken DT40 Tdp1-/-;hTDP1 cells + 20 nM CPT, ATP luminescence, 48 h; Potency, µM (titrated, usually from 46.2 µM), most hits filed as inhibitors; 12% of 420,000 active; note: nearly all actives have a fitted effect of over 55% in size
#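 Chicken DT40 Tdp1-/- cells complemented with human TDP1, 400 cells/well, exposed to compounds plus 20 nM camptothecin for at least 48 h at 37 C; viability read as ATP content by CellTiter-Glo luminescence.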
# Numbers stand for hits; 0 = inactive; ? = inconclusive; - = no result given; [ ] = remark or other dose. Unless noted, calls come from the whole dose curve; as a rule, active = well fitted curve in the direction sought with a large enough effect; inconclusive = small, poorly fitted or top-dose-only effect, or another doubt; inactive = no such curve, though single readings can be large; an effect the other way counts as inactive or inconclusive.
SMILES,DT40 TDP1 no CPT,HT1080 IDH1KD tx,ELG1 repair inh,IL1B secr inh,HT1080-NT tox,TDP1 cell CPT
CC(=O)c1cccc(NC(=O)Nc2ccc3c(c2)N(C)C(=O)CS3)c1,16µM,?,13µM,?,?,16µM
CCCn1nc(C(=O)N(C)CC(=O)Nc2ccc(OCC)c(OCC)c2)c2ccccc2c1=O,0,0,0,0,0,0
Cc1ccsc1C(=O)N(CC(C)C)c1c(N)n(Cc2ccccc2)c(=O)[nH]c1=O,0,0,0,0,0,0
CCOc1ccc(-c2cc3cc(OC)c(OC)cc3c(C)n2)cc1,?,0,?,0,0,0
CC1Cc2ccccc2N1C(=O)C1CCCN(S(=O)(=O)c2cccc3cccnc23)C1 (centres undefined),13µM,0,21µM,0,0,13µM
COc1ccccc1C(=O)Nc1ccc(Cc2ccncc2)cc1,21µM,0,0,0,0,?
CCOC(=O)Cc1csc(NC(=O)c2ccc(C)c(S(=O)(=O)N3CCOCC3)c2)n1,0,0,?,0,0,?
Cc1csc(NC(=O)CCC(=O)N(CC(=O)NC2CCCC2)Cc2ccccc2)n1,0,0,0,0,0,0
COc1ccc(NC(=O)C2(C)CCN2Cc2ccc(SC)cc2)cc1OC (centres undefined),?,0,-,0,0,16µM
Cn1c(C(=O)N2CCC(C(=O)NCCc3ccc(S(N)(=O)=O)cc3)CC2)cc2sccc21,0,-,-,-,-,0
Cc1ccc(OCCN2CCN(C(=O)CCC(=O)Nc3nnc(C)s3)CC2)cc1,0,0,0,0,0,0
O=[N+]([O-])c1ccc(N2CCc3ccccc3C2)cc1,18µM,0,?,0,0,?
CCN(CC)CCCOc1ccc(Cl)c(Cl)c1,?,0,0,-73,0,0
CN(C)CCCN(C(=O)c1ccc(Br)s1)c1nc2cc3c(cc2s1)OCO3,15µM,?,?,-101,?,9.2µM
ClC(CCN1CCN(Cc2ccccc2)CC1)c1ccccc1 (centres undefined),?,0,-,0,0,?
CN(C)S(=O)(=O)c1ccc(Cl)c(C(=O)Nc2cccc3ncccc23)c1,?,0,0,0,0,?
COc1ccc(N2CCN(C3CCCN(Cc4cccc(C(C)=O)c4)C3)CC2)cc1 (centres undefined),0,0,0,0,0,0
O=S(=O)(/C(=C\c1ccc(C(F)(F)F)cc1)c1nc2ccccc2[nH]1)c1ccccc1,2.06µM,1.46µM,-,-96.0,1.84µM,2.06µM
O=C1/C(=C\c2ccc(Cl)cc2)CCC1CNc1ccc(Cl)cc1 (centres undefined),2.59µM,?,-,-56.9,0,2.31µM
COc1ccccc1CNc1nc(Nc2ccccc2OC)c2sccc2n1,4.6µM,0,-,0,0,5.8µM
c1ccc(-c2nnc(CSc3nc4ccccc4[nH]3)o2)cc1,0,0,0,0,0,0
Cc1ccccc1Cn1c(=O)n(-c2ccc(Cl)cc2)c(=O)c2c3c(sc21)CCCC3,0,-,-,-,-,0
CCc1nc2ccc(C(=O)NCCc3c[nH]c4ccccc34)cn2c1N(C)Cc1ccc(N(C)C)cc1,?,0,-,0,0,?
CSc1nc2ccc(NC(=O)C3=NNC(=O)CC3)cc2s1,0,0,?,0,0,0
O=C(OCc1ccccc1)c1cccc(-c2nnn(Cc3ccccc3)n2)c1,0,0,?,0,0,0
SMILES,DT40 TDP1 no CPT,HT1080 IDH1KD tx,ELG1 repair inh,IL1B secr inh,HT1080-NT tox,TDP1 cell CPT
Cc1ccc(S(=O)(=O)N(CC(=O)NCc2ccccc2Cl)C(=O)N2CCN(C)CC2)cc1,0,0,0,0,0,?
COc1cc2[nH]c(=S)n(NC(=O)c3ccccc3)c(=O)c2cc1OC,0,0,0,0,0,0
Cc1ccc(C)c(NC(=O)CSc2nc(=O)n(CCN(C)C)c3c2CCC3)c1,0,-,-,-,-,0
CCN(CC)CCCNC(=O)c1cc(-c2ccc(OC)c(OC)c2)on1,0,-,-,-,-,0
CCn1c(SCC(=O)N2CCN(c3ccc(Cl)cc3)CC2)nc2ccccc2c1=O,?,0,0,0,0,?
COc1ccc([C@@H]2CC=C(C(=O)O)[C@H](c3ccc(C(C)(C)C)cc3)N2S(=O)(=O)c2ccc(C)cc2)cc1OC,15µM,0,0,0,0,?
O=C(Nc1nnc(C(F)(F)F)s1)C1COc2ccccc2O1 (centres undefined),?,23µM,?,?,?,?
COc1ccc(-c2nnc3ccc(SC(C(C)=O)C(C)=O)nn23)cc1OC,?,0,?,0,0,18µM
O=C(Cn1c2[n+](c3ccc(C(F)(F)F)cc31)CCCCC2)Nc1ccc(Br)cc1,0,0,0,0,0,0
COc1ccc(OC)c(-c2nc(C(=O)NCC3CCCO3)cc3c2[nH]c2ccccc23)c1 (centres undefined),21µM,0,?,0,0,18µM
COc1ccc(C)cc1NC(=O)CSc1ncc2c(n1)-c1ccc(Cl)cc1N(Cc1ccccc1)S2(=O)=O,?,-,-,-,-,9.2µM
CC(C)CN1CCC2(CC1)CCN(C(=O)c1cccc(F)c1)CC2,0,-,-,-,-,0
CCN(CC)CCNC(=O)CCc1c(C)nc2c(c(C)nn2-c2ccc(C)c(C)c2)c1C,16µM,26µM,?,0,?,?
C=CCCN([C@H](CO)Cc1ccccc1)S(=O)(=O)c1ccccc1Br,0,0,?,0,0,?
CCC(=O)C1=C(c2cccc([N+](=O)[O-])c2)N(C(=O)CC)n2c(nnc2-c2ccccc2)S1,3.26µM,-,-,-,-,4.11µM
O=C(NC1CCCCC1)C(c1cccc2ccccc12)n1c(=O)c(-c2ccco2)nc2ccccc21 (centres undefined),23.1µM,0,-,0,0,16.4µM
Cc1ccc(OCC(O)CNC2CCCC2)cc1C (centres undefined),?,0,0,0,0,?
CC1=CC(C)C2(COC(c3ccc[n+](C)c3)OC2)C(C)C1 (centres undefined),3.7µM,0,6.5µM,0,0,5.8µM
COc1ccc(/C=C/C(=O)N2CCc3c(cnc(C)c3CNC(=O)c3ccsc3)C2)cc1OC,0,-,-,-,-,0[9.04 µM]
